What all share (test): DAPPL (digital affinity profiling via proximity ligation, sequencing); 10 mM Tris-HCl pH 7.5, 50 mM NaCl, 1 mM DTT, 4% glycerol, room temperature, 30 min; GST-TFs on glutathione beads, 16-mer random dsDNA library, 0.1% formaldehyde crosslink after washing; high values mean tight binding
The target in one assay is T1, GABPA (Homo sapiens, UniProt Q06546 1-454).
T1 sequence: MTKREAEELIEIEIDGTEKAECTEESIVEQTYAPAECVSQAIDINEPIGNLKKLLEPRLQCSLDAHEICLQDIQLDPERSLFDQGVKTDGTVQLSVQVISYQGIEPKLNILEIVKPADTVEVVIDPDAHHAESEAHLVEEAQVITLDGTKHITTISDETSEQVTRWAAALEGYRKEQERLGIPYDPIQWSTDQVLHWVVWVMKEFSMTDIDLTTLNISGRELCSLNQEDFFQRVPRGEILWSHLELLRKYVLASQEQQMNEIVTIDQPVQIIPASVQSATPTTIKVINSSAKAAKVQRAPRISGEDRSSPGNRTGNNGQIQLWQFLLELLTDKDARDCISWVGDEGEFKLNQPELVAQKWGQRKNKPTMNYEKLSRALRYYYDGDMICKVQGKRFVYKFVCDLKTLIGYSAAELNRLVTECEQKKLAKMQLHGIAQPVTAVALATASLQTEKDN
The conditions noted are these: protein: recombinant; tags: N-terminal GST; dsDNA, one strand shown. The gist of the method:
(§1)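 A tag-only sample was pooled with DNA-barcoded human transcription factors that had been expressed in yeast as GST fusions and captured on glutathione beads. The pools were incubated for 30 min at room temperature with 200 nmole of a random double-stranded 16-mer DNA library in Tris/NaCl/DTT/glycerol buffer, then washed, crosslinked with 0.1% formaldehyde, proximity-ligated (BsaI/T4 ligase, 1 h, 37 °C), PCR-amplified and sequenced on an Illumina NextSeq500. Binding signal is each hexamer's read frequency for a factor divided by its frequency for the tag-only sample.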

The next assay addresses T2, ERG (Homo sapiens, UniProt P11308 1-479).
T2 sequence: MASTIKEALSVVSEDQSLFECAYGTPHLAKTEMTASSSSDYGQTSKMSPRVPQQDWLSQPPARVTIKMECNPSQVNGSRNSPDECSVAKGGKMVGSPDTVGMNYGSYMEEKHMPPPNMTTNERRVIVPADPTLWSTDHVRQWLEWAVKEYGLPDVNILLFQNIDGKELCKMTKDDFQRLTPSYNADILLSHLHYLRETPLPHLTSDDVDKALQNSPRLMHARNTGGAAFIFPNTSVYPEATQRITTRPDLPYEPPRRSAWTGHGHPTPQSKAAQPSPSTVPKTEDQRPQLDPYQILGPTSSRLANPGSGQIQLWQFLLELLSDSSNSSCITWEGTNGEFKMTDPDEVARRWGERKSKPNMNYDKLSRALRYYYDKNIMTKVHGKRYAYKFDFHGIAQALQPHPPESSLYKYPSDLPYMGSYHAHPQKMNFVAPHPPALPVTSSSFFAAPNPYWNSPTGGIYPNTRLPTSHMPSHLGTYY
The settings on record: protein: recombinant; tags: N-terminal GST; dsDNA, one strand shown. A digest of the protocol:
as §1

In another assay the target is SPI1 (Homo sapiens, UniProt P17947 1-270). The settings on record: protein: recombinant; tags: N-terminal GST; dsDNA, one strand shown. A digest of the protocol: as §1
Another assay addresses SPIB (Homo sapiens, UniProt Q01892 1-262). The conditions noted are these: protein: recombinant; tags: N-terminal GST; dsDNA, one strand shown. The gist of the method: as §1
The next assay addresses T3, ELK3 (Homo sapiens, UniProt P41970 1-407).
T3 sequence: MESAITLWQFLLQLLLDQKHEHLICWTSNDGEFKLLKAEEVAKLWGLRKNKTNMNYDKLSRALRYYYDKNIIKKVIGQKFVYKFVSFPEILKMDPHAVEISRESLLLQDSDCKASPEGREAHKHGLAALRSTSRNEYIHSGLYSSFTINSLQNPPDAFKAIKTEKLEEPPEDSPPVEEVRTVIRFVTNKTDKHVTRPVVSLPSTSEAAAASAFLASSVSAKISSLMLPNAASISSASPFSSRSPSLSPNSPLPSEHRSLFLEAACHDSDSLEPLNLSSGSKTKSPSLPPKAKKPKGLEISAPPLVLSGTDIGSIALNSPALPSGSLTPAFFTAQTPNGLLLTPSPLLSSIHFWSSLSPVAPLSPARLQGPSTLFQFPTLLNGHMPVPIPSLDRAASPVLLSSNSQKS
The settings on record: protein: recombinant; tags: N-terminal GST; dsDNA, one strand shown. The gist of the method:
as §1

Another assay has as its target HSF1 (Homo sapiens, UniProt Q00613 1-529). The conditions noted are these: protein: recombinant; tags: N-terminal GST; chain copies: 3; dsDNA, one strand shown. A digest of the protocol: as §1
The next assay concerns the target T4, ELK4 (Homo sapiens, UniProt P28324-2 1-405).
T4 sequence: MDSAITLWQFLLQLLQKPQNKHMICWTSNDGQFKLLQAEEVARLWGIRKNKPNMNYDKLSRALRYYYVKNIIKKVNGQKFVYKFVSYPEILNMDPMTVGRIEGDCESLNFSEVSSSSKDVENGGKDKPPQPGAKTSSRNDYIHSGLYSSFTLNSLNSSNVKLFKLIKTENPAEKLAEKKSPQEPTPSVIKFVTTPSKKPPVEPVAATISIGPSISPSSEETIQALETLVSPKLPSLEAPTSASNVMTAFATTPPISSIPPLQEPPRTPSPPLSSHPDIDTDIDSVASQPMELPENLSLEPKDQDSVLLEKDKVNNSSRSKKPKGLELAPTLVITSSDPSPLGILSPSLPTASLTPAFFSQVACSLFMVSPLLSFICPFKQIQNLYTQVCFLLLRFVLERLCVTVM
The settings on record: protein: recombinant; tags: N-terminal GST; dsDNA, one strand shown. The gist of the method:
as §1

In a further assay the target is T5, ETV2 (Homo sapiens, UniProt O00321 1-342).
T5 sequence: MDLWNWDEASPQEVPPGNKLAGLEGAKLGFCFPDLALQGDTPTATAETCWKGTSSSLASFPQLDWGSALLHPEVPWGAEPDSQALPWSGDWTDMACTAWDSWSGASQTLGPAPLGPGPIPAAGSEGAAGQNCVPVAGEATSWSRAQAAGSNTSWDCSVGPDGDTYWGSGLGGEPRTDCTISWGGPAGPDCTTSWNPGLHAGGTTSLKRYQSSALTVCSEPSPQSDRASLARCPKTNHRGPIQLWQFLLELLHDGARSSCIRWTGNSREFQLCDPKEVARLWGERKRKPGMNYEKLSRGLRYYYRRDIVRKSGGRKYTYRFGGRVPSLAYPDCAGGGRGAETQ
The settings on record: protein: recombinant; tags: N-terminal GST; dsDNA, one strand shown. The gist of the method: as §1

The target of the next assay is T6, ELF3 (Homo sapiens, UniProt P78545 1-371).
T6 sequence: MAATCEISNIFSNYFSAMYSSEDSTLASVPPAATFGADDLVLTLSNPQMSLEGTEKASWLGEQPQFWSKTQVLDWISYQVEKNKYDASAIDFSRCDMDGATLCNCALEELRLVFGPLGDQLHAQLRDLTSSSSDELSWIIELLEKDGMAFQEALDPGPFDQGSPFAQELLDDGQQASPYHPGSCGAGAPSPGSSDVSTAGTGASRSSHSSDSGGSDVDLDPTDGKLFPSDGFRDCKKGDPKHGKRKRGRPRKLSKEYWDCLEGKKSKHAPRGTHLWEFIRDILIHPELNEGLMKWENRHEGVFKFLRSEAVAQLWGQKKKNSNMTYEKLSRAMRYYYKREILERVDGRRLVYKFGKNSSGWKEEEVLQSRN
The settings on record: protein: recombinant; tags: N-terminal GST; dsDNA, one strand shown. The gist of the method: as §1

The target of the next assay is CRX (Homo sapiens, UniProt O43186 1-299). The settings on record: protein: recombinant; tags: N-terminal GST; dsDNA, one strand shown. A digest of the protocol:
as §1

In another assay the target is T7, ETV3L (Homo sapiens, UniProt Q6ZN32 1-361).
T7 sequence: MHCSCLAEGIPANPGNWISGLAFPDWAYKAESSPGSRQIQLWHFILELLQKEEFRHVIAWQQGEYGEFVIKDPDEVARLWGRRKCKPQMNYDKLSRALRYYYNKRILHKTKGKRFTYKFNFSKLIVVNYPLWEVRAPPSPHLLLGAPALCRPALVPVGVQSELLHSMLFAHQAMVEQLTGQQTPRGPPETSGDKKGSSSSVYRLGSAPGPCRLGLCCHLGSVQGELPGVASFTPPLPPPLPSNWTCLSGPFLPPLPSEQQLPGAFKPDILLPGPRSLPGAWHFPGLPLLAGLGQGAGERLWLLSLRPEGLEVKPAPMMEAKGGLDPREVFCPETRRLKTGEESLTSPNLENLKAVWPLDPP
The settings on record: protein: recombinant; tags: N-terminal GST; dsDNA, one strand shown. A digest of the protocol:
as §1

For another assay, the target named is T8, ETS2 (Homo sapiens, UniProt P15036 1-469).
T8 sequence: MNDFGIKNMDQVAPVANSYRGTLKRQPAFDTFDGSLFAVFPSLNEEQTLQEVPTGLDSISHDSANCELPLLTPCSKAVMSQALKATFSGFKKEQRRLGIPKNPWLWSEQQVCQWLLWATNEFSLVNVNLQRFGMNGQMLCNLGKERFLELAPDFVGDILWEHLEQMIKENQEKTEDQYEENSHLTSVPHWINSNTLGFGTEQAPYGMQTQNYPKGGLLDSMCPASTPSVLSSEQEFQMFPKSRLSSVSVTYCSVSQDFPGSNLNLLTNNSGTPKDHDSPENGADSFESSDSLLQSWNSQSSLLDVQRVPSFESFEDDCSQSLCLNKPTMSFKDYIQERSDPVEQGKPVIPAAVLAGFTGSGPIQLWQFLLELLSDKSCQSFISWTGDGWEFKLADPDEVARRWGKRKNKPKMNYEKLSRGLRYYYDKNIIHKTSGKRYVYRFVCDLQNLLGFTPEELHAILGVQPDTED
The settings on record: protein: recombinant; tags: N-terminal GST; dsDNA, one strand shown. A digest of the protocol:
as §1

A further assay has as its target T9, ETV7 (Homo sapiens, UniProt Q9Y603 1-341).
T9 sequence: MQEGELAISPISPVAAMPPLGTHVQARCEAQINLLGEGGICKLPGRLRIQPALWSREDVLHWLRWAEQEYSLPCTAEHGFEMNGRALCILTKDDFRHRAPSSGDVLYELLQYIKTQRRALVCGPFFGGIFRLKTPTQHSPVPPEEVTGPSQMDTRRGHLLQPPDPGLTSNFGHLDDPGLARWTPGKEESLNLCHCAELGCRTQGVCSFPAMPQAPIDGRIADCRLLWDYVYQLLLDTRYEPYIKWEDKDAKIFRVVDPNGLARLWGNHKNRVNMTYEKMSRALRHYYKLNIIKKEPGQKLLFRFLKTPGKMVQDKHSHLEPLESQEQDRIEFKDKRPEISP
The conditions noted are these: protein: recombinant; tags: N-terminal GST; dsDNA, one strand shown. The gist of the method:
as §1

Another assay addresses T10, ELF5 (Homo sapiens, UniProt Q9UKW6-2 1-255).
T10 sequence: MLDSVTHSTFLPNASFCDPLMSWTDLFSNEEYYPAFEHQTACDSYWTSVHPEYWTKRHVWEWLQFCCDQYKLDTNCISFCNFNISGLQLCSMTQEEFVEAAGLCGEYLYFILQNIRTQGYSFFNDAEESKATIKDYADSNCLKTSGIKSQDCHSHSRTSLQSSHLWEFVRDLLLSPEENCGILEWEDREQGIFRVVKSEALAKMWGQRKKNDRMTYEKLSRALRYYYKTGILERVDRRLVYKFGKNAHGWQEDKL
The settings on record: protein: recombinant; tags: N-terminal GST; dsDNA, one strand shown. A digest of the protocol: as §1

The record followed here is article PMC7862700, “An all-to-all approach to the identification of sequence-specific readers for epigenetic DNA modifications on cytosine”.

SPIB, sequence (Q01892 whole entry): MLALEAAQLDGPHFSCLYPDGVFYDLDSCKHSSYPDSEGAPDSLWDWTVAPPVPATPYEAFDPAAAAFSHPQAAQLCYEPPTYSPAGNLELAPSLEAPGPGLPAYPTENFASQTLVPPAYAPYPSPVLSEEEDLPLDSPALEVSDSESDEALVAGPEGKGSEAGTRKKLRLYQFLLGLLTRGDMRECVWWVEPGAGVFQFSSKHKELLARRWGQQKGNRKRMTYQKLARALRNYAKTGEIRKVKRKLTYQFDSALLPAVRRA
HSF1, sequence (Q00613 whole entry): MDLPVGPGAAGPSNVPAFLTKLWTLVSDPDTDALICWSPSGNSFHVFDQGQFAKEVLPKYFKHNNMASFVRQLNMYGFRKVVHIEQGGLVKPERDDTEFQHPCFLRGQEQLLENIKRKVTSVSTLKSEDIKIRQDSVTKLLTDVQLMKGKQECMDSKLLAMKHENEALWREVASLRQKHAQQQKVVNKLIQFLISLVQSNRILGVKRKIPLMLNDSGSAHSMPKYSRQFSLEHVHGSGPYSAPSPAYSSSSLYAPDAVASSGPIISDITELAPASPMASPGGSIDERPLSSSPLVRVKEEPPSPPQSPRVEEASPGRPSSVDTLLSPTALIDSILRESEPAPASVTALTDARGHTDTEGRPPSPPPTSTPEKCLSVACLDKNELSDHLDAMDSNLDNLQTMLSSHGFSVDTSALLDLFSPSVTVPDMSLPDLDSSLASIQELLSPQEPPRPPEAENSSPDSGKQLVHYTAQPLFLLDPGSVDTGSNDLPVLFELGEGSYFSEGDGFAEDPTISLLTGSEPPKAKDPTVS
CRX, sequence (O43186 whole entry): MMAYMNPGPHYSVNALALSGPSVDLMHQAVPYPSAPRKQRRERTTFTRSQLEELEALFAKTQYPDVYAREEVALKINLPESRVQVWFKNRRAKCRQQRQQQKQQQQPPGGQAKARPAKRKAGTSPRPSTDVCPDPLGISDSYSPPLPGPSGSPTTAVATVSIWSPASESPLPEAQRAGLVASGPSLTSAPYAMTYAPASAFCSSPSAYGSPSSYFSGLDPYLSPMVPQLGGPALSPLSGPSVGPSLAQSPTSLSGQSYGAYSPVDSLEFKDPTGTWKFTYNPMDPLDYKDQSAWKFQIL

In the case of GCGATA, the binding signal is 1 fold enrichment (6-mer frequency, TF over GST control) with GABPA; 1 fold enrichment (6-mer frequency, TF over GST control) with ERG; 1.03 fold enrichment (6-mer frequency, TF over GST control) with SPI1; 1.02 fold enrichment (6-mer frequency, TF over GST control) with SPIB; 1.1 fold enrichment (6-mer frequency, TF over GST control) with ELK3; 1.06 fold enrichment (6-mer frequency, TF over GST control) with HSF1. Also, the binding signal with ELK4 was 1.07 fold enrichment (6-mer frequency, TF over GST control); in the assay with ETV2, 1.11 fold enrichment (6-mer frequency, TF over GST control); with ELF3, 1.02 fold enrichment (6-mer frequency, TF over GST control); in the assay with CRX, 1.11 fold enrichment (6-mer frequency, TF over GST control); in the assay with ETV3L it was 1.03 fold enrichment (6-mer frequency, TF over GST control); in the assay with ETS2, 1.04 fold enrichment (6-mer frequency, TF over GST control). Also, the binding signal in the assay with ETV7 is 1.06 fold enrichment (6-mer frequency, TF over GST control); with ELF5, 1.02 fold enrichment (6-mer frequency, TF over GST control).
